High-throughput results (PubChem BioAssay)
CtBP-E1A blk: inhibitors of CtBP/E1A interaction | activity change, % (concentration not given with the values) | hit rate 0.49% among 340,000 | AlphaScreen GST-E1A/His-CtBP binding, 1536-well; active compounds read low | AID 651724; in the data active = activity change below about -65%; inconclusive = mostly about -30% to -63%
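Steps: dispense buffer (Tris pH 8.0, NaCl 300 mM, TCEP 1 mM, BSA, Tween 20); add 5X protein mix (GST-E1A, His-CtBP, 125 nM each); pin 23 nL compound; 2 h at 37 °C, dark; add 5X beads (50 ug/mL); 1 h; read.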
USP2a block: blocks human ubiquitin-specific protease USP2a | USP2 core, Ub-CHOP2 coupled fluorogenic reporter, 485/531 | Potency, µM (highest dose often 38.3 µM), usual class: inhibitors | hit rate 0.01% among 330,000
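Cell-free coupled assay: 10nM USP2 core preincubated 30min RT with compound in Tris-HCl pH 8.0/CaCl2/CHAPS buffer, then 25nM Ub-CHOP2 and 25nM reporter substrate; fluorescence (Ex 485/Em 531) read after 60min RT, normalized to NEM inhibition, concentration-response curves fitted.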
Eya2 inh: Eya2 (human) phosphatase inhibition; hit rate 0.006% among 330,000; O00167; Potency, µM (top dose mostly 76.9 µM), actives largely listed as inhibitors; recombinant Eya2, OMFP fluorescence dephosphorylation (OMFP is methylfluorescein phosphate); AID 488837
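Eya2 (0.2 uM) preincubated 10 min at ambient with compound, then OMFP substrate added at 50 uM; 10 min reaction in 50 mM HEPES pH 7.5, 50 mM NaCl, 5 uM MgCl2, 0.05% BSA, 1 mM DTT. Fluorescence read at Ex 485/Em 525 nm.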
uPA generation: inhibitors of cell surface uPA generation; Potency, µM (top dose mostly 38.3 µM), usual class: inhibitors; hit rate 0.31% among 330,000; cell surface uPA generation assay, qHTS; AID 540303; active = well fitted inhibition curve with a large enough effect; inconclusive = small, poorly fitted or top-dose-only effect; inactive = no such curve, though single readings can be large or run the other way; tested in mouse RAW 264.7 cells; also: nearly all actives have a fitted effect of over 55% in size
Six1-Eya2 inh: Six1/Eya2 interaction inhibition. Q15475+O00167. activity change, % (test concentration not listed). hit rate 0.56% among 360,000. AlphaScreen GST-Six1/His-Eya2 binding, biochemical; active compounds read low; in the data active = activity change below about -65%; inconclusive = mostly about -30% to -63%
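Homogeneous AlphaScreen proximity assay pairing GST-Six1 with His-tagged Eya2 (added as 5X mix: 250 nM and 500 nM) in 50 mM Tris pH 8.0, 300 mM NaCl, 1 mM TCEP. Glutathione donor and nickel acceptor beads; 1 h, 37 °C, dark.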
L3MBTL1 inh-1: inhibitors of human L3MBTL1; Q9Y468; AlphaScreen L3MBTL1–H3K9me1 peptide binding; Potency, µM (series often up to 57.1 µM), most hits filed as inhibitors; hit rate 0.66% among 230,000; AID 485360; also: nearly all actives have a fitted effect of over 60% in size
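First, the protein-peptide complex forms for 30 min at room temperature (L3MBTL1 50 nM, biotinylated H3K9me1 peptide 75 nM). Next, compounds are pin-transferred and incubated 30 min. Finally, AlphaScreen beads are added and read after 30 min.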
L3MBTL1 inh-2: validation of human L3MBTL1 methyl-lysine binding inhibitors. hit rate 91% among 500. Potency, µM, most hits filed as inhibitors. L3MBTL1 methyl-lysine binding inhibition, biochemical qHTS. shares compounds with L3MBTL1 inh-1; also: nearly all actives have a fitted effect of over 70% in size
AlphaScreen ctr2: AlphaScreen signal inhibition, L3MBTL1 hit counter-screen; AlphaScreen counterscreen, signal inhibition; Potency, µM (series often up to 57.1 µM), actives largely listed as inhibitors; shares compounds with L3MBTL1 inh-1; 500 tested, under 10 active
Each line names hits and unclear results; the compound was inactive in the other large screens (follow-up assays come after a bar, where shown). Shown are actives, neighbours in structure and some others; about 1.2% of the full set was active somewhere. Unless noted, calls follow the shape of the dose curve; as a rule, active = well fitted curve in the direction sought with a large enough effect; inconclusive = small, poorly fitted or top-dose-only effect, or another doubt; inactive = no such curve, though single readings can be large; an effect the other way counts as inactive or inconclusive.

C=CCN1C(=O)NC(=O)/C(=C\c2ccc(-c3ccccc3[N+](=O)[O-])o2)C1=O	none
COc1ccc(C(=O)N2CCC3(CC2)OCCO3)cc1	none
CCOc1ccc2nc(N=Nc3c(O)[nH]c(=O)[nH]c3=O)sc2c1	none
CN1CCC2(CC1)NC(=O)C1=C(CN(C)CC1)N2	L3MBTL1 inh-1 28.2µM | L3MBTL1 inh-2 inconclusive | AlphaScreen ctr2 inactive
CN(N=O)c1ccc(O)c(O)c1	none (no result: CtBP-E1A blk, USP2a block, uPA generation, Six1-Eya2 inh, L3MBTL1 inh-1)
CC(C)N1C(=O)/C(=C/C=C/c2ccco2)C(=O)N(Cc2ccco2)C1=O	USP2a block inconclusive, Six1-Eya2 inh inconclusive, L3MBTL1 inh-1 31.6µM | L3MBTL1 inh-2 4.74 | AlphaScreen ctr2 inactive
Cc1cnc(C(=O)Nc2ccc(OC(F)(F)F)cc2)cn1	uPA generation inconclusive (no result: CtBP-E1A blk, L3MBTL1 inh-1)
O=C1NC(=O)N(c2ccccc2F)C(=O)/C1=C/c1ccc(Sc2nc3ccccc3[nH]2)o1	USP2a block inconclusive, Six1-Eya2 inh inconclusive, L3MBTL1 inh-1 inconclusive
COc1ccc(/C=C2/C(=O)N(Cc3ccco3)C(=O)N(C(C)C)C2=O)cc1	L3MBTL1 inh-1 inconclusive (no result: CtBP-E1A blk)
Cc1cc(/C=C2\C(=O)NC(=O)N(c3cccc(F)c3)C2=O)c(C)n1-c1cc(C(=O)O)cc(C(=O)O)c1	Six1-Eya2 inh inconclusive, L3MBTL1 inh-1 7.94µM | L3MBTL1 inh-2 1.5 | AlphaScreen ctr2 inactive
O=C1NC(=O)N(Cc2ccco2)C(=O)/C1=C/c1ccc(-c2cccc([N+](=O)[O-])c2)o1	Six1-Eya2 inh inconclusive, L3MBTL1 inh-1 28.2µM | L3MBTL1 inh-2 3.36 | AlphaScreen ctr2 inactive
O=C(c1ccc2nc(-c3ccco3)c(-c3ccco3)nc2c1)N1CCC2(CC1)OCCO2	L3MBTL1 inh-1 28.2µM | L3MBTL1 inh-2 inconclusive | AlphaScreen ctr2 inactive
COc1cccc(-c2sc3ccccc3c2-c2ccc(OCCN(C)C)cc2)c1	CtBP-E1A blk inconclusive, uPA generation inconclusive
COc1ccc(CN2C(=O)NC(=O)/C(=C\c3ccco3)C2=O)cc1	L3MBTL1 inh-1 7.94µM | L3MBTL1 inh-2 2.67 | AlphaScreen ctr2 inactive
O=C1NC(=O)N(c2cccc(Cl)c2)C(=O)/C1=C\c1ccc(Sc2nc3ccccc3[nH]2)o1	Six1-Eya2 inh inconclusive, L3MBTL1 inh-1 31.6µM | L3MBTL1 inh-2 26.7 | AlphaScreen ctr2 inactive
CCOc1ccc2nc(N=Nc3c(O)[nH]c(=S)[nH]c3=O)sc2c1	L3MBTL1 inh-1 7.94µM
Cc1cccc(OCCn2cccc2/C=C2/C(=O)NC(=O)N(Cc3ccco3)C2=O)c1	L3MBTL1 inh-1 20µM | L3MBTL1 inh-2 inconclusive | AlphaScreen ctr2 inconclusive
Cc1cccc(CN2CCCC(C(=O)Nc3ccc(-c4cscn4)cc3)C2)c1 (centres undefined)	uPA generation inconclusive (no result: L3MBTL1 inh-1)
Cc1ccccc1OCCC(=O)Nc1ccc(S(=O)(=O)N(C)C2CCN(C)CC2)cc1	uPA generation inconclusive
